In PubChem BioAssay (EPA / NIEHS):
Inconclusive results are not listed. Active and inactive are the calls of the source. The calls were made as follows, unless noted: active = hit-call score of the fitted dose curve at least 0.9, where 1 is the maximum; inconclusive = response in the unintended direction; inactive = score below 0.9.

Columns and labels:
[1] = target: human RAR-related Orphan Receptor gamma (RORg), RORC (gene 6097) (UniProt P51449); test: ATG_RORg_TRANS: Attagene TRANS-FACTORIAL HepG2 Assay for human RAR-related Orphan Receptor gamma (RORg) (AID 2283011)
human RAR-related Orphan Receptor gamma (RORg), RORC (gene 6097), sequence (P51449 whole entry, looked up, the tested form may be a part): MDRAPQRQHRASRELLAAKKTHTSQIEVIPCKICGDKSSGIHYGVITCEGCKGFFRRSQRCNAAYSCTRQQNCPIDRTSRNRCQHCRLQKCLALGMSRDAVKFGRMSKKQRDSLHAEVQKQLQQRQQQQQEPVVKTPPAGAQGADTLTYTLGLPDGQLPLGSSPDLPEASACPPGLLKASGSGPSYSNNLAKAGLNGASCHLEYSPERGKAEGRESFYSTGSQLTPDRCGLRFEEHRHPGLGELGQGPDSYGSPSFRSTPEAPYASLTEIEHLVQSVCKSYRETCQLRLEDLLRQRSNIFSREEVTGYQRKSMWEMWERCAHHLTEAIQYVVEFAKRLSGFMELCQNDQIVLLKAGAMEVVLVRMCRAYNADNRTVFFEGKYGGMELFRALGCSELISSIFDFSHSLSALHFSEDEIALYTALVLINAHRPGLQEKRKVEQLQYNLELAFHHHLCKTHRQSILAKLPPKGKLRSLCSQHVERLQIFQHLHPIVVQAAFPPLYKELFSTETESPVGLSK
How it was run: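 Reporter transcripts from a transfected RORg-GAL4 chimera in HepG2 cells were quantified 24 h after dosing by RT-PCR, 6-FAM labelling, HpaI digestion and capillary electrophoresis; increases over DMSO baseline were fitted.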

[2] = target: Retinoic acid receptor RXR-alpha (Homo sapiens) (UniProt P19793); test: ATG_RXRa_TRANS: Attagene TRANS-FACTORIAL HepG2 Assay for human Retinoid X Receptor alpha (RXRa) (AID 2283012)
Retinoic acid receptor RXR-alpha (Homo sapiens), sequence (P19793 whole entry, looked up, the tested form may be a part): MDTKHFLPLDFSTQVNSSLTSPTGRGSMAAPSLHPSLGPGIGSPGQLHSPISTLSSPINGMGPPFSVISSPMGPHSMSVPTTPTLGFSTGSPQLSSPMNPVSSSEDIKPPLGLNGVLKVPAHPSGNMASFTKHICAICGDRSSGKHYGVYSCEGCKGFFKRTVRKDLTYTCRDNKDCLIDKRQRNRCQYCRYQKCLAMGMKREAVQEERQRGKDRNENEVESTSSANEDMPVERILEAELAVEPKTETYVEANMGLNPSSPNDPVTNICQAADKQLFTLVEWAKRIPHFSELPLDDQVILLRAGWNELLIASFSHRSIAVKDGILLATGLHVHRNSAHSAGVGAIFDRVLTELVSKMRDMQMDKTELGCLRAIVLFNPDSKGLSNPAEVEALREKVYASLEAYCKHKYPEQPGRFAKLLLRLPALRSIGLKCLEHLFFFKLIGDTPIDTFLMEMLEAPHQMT
How it was run: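 HepG2 cells transiently transfected with GAL4-UAS reporter units and chimeric RXRa-Gal4 protein, treated 24 h. Reporter mRNA measured by RT-PCR, fluorescent labelling, HpaI digestion and capillary electrophoresis. Induction fitted against DMSO.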

[3] = target: human Thyroid Receptor alpha (THRa1), THRA (gene 7067) (UniProt P10827); test: ATG_THRa1_TRANS: Attagene TRANS-FACTORIAL HepG2 Assay for human Thyroid Receptor alpha (THRa1) (AID 2283014)
human Thyroid Receptor alpha (THRa1), THRA (gene 7067), sequence (P10827 whole entry, looked up, the tested form may be a part): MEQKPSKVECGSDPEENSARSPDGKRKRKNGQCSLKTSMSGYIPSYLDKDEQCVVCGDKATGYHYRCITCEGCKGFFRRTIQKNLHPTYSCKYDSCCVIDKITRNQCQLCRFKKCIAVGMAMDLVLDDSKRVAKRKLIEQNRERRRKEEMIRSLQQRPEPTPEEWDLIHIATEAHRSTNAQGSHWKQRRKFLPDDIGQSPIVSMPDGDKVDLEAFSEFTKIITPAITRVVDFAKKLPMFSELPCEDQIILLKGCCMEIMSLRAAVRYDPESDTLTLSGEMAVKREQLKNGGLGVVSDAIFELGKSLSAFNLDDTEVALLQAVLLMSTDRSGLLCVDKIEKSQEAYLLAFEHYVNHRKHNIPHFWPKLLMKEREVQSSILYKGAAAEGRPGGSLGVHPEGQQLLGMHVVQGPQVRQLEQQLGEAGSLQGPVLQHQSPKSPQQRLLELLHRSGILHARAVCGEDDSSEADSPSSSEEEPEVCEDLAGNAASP
How it was run: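 Transcripts from GAL4-UAS-driven reporters, measured after 24 h compound exposure by RT-PCR plus capillary electrophoresis of 6-FAM-labeled fragments, were fitted for gain of signal relative to DMSO. Cells: transiently transfected HepG2 expressing NR-Gal4 chimeras.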

[4] = target: human Retinoid X Receptor beta (RXRb), RXRB (gene 6257) (UniProt P28702); test: ATG_RXRb_TRANS: Attagene TRANS-FACTORIAL HepG2 Assay for human Retinoid X Receptor beta (RXRb) (AID 2283013)
human Retinoid X Receptor beta (RXRb), RXRB (gene 6257), sequence (P28702 whole entry, looked up, the tested form may be a part): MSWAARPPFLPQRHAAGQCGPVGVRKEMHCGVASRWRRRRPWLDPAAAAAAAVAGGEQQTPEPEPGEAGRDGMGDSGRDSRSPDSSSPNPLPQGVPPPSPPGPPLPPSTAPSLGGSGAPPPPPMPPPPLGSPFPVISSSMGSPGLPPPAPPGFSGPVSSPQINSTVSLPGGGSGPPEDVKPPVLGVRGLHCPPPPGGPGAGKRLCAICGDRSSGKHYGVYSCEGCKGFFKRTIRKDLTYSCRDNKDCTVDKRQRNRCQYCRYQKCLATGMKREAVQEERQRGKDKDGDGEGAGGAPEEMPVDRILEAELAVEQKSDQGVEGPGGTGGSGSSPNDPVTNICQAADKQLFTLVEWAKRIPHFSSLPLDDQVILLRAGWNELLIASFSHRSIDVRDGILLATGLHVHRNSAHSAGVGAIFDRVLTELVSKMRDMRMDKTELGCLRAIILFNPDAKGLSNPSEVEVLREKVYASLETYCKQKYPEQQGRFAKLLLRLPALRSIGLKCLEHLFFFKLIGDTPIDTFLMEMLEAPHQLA
How it was run: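 HepG2 cells were transiently transfected with multiplexed GAL4-UAS reporters and a chimeric RXRb-Gal4 construct, then exposed for 24 h. Reporter mRNA was quantified by RT-PCR, FAM labeling, HpaI digestion and capillary electrophoresis; gain of signal was scored against DMSO.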

[5] = read-out: E-selectin (Homo sapiens) (UniProt P16581); test: BSK_3C_Eselectin: BioMAP Diversity Plus: 3C Assay for Eselectin Biomarker Activity (AID 2283015; active = hit-call score of the fitted dose curve at least 0.9, where 1 is the maximum; inactive = score below 0.9); settings: primary human endothelial cells (HUVEC); actives raise or lower the signal
How it was run: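 E-selectin ELISA readout, fitted bidirectionally relative to DMSO, taken 24 h post-dosing in HUVEC cultures of the 3C system. Overt cytotoxicity tracked with sulforhodamine B staining of parallel wells.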

[6] = read-out: Interleukin-1 alpha (IL1a), IL1A (gene 3552); test: BSK_BE3C_IL1a: BioMAP Diversity Plus: BE3C Assay for Interleukin-1 alpha (IL1a) Biomarker Activity (AID 2283016; active = hit-call score of the fitted dose curve at least 0.9, where 1 is the maximum; inactive = score below 0.9); settings: primary human bronchial epithelial cells; actives raise or lower the signal
How it was run: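 Human primary bronchial epithelial cells, 24 h chemical exposure; IL-1a quantified by ELISA, fitted bidirectionally against DMSO. Cytotoxicity assessed in parallel by SRB total-protein staining at the time of measurement.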

[7] = read-out: Monocyte Chemoattractant Protein-1 (MCP1), CCL2 (gene 6347); test: BSK_3C_MCP1: BioMAP Diversity Plus: 3C Assay for Monocyte Chemoattractant Protein-1 (MCP1) Biomarker Activity (AID 2283017; active = hit-call score of the fitted dose curve at least 0.9, where 1 is the maximum; inactive = score below 0.9); settings: primary human endothelial cells (HUVEC); actives raise or lower the signal
How it was run: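 MCP-1 was measured by ELISA 24 h after dosing in primary HUVEC 3C cultures and fitted in both directions relative to DMSO; cytotoxicity was checked by SRB total-protein staining in parallel wells.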

[8] = read-out: Human Leukocyte Antigen - DR isotype (HLADR), HLA-DRA (gene 3122); test: BSK_3C_HLADR: BioMAP Diversity Plus: 3C Assay for Human Leukocyte Antigen - DR isotype (HLADR) Biomarker Activity (AID 2283019; active = hit-call score of the fitted dose curve at least 0.9, where 1 is the maximum; inactive = score below 0.9); settings: primary human endothelial cells (HUVEC); actives raise or lower the signal
How it was run: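 Bidirectional fitting against DMSO was applied to the HLA-DR ELISA signal from human umbilical vein endothelial cells, 24 h post-dose. Cytotoxicity came from parallel SRB total-protein staining; 3C proliferation was counted by SRB at 48 h.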

[9] = read-out: Interleukin-8 (IL8), CXCL8 (gene 3576); test: BSK_3C_IL8: BioMAP Diversity Plus: 3C Assay for Interleukin-8 (IL8) Biomarker Activity (AID 2283020; active = hit-call score of the fitted dose curve at least 0.9, where 1 is the maximum; inactive = score below 0.9); settings: primary human endothelial cells (HUVEC); actives raise or lower the signal
How it was run: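 Primary human umbilical vein endothelial cells were dosed for 24 h. IL-8 was quantified by ELISA and fitted bidirectionally against DMSO. Cytotoxicity was assessed in parallel cultures by SRB staining at 560 nm.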

[10] = read-out: Monokine induced gamma interferon (MIG), CXCL9 (gene 4283); test: BSK_3C_MIG: BioMAP Diversity Plus: 3C Assay for Monokine induced gamma interferon (MIG) Biomarker Activity (AID 2283021; active = hit-call score of the fitted dose curve at least 0.9, where 1 is the maximum; inactive = score below 0.9); settings: primary human endothelial cells (HUVEC); actives raise or lower the signal
How it was run: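 HUVEC primary endothelial cultures dosed with chemical; MIG quantified by ELISA at 24 h. Data fitted bidirectionally against DMSO control, with parallel SRB total-protein staining for cytotoxicity.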

E-selectin (Homo sapiens), sequence (P16581 whole entry, looked up): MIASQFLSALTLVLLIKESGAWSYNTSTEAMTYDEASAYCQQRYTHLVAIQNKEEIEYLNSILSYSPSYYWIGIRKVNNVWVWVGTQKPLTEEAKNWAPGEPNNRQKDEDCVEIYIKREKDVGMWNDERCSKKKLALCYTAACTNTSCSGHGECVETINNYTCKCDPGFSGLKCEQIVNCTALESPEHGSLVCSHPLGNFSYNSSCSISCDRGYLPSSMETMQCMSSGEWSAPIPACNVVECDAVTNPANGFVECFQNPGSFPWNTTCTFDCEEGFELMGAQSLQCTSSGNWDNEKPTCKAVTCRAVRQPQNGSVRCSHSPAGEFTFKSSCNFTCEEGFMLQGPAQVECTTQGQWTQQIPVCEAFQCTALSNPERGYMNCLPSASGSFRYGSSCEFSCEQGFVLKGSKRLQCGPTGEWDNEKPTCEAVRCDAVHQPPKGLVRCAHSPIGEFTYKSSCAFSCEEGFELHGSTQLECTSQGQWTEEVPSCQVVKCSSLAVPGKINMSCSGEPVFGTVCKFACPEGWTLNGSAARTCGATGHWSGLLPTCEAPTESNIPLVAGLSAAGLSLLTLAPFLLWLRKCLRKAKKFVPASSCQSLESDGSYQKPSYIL

Structure (SMILES): CC=C1CC2C=CC1C2 (configuration not stated)
- outcome [1]: inactive
- outcome [2]: inactive
- outcome [3]: inactive

Structure (SMILES): C=C(C)[C@H]1CC=C(C)CC1
- outcome [1]: inactive
- outcome [2]: inactive
- outcome [4]: inactive

Structure (SMILES): OCCCS
- outcome [1]: inactive
- outcome [4]: inactive

Structure (SMILES): C=C(C)CCO
- outcome [1]: inactive
- outcome [2]: inactive
- AC50 [4]: 63.9 µM (active)
- outcome [3]: inactive

Structure (SMILES): CCCCC(CC)COC(=O)c1ccccc1O (configuration not stated)
- outcome [1]: inactive
- outcome [2]: inactive
- outcome [4]: inactive
- AC50 [5]: 10 µM (active)
- outcome [6]: inactive
- AC50 [7]: 15.9 µM (active)
- AC50 [8]: 18.1 µM (active)
- AC50 [9]: 10 µM (active)
- outcome [10]: inactive

Structure (SMILES): Nc1ccc(Cl)cc1Cl
- outcome [1]: inactive
- outcome [4]: inactive

Structure (SMILES): CC(C)(C)c1ccc(N)cc1
- outcome [1]: inactive
- outcome [2]: inactive
- outcome [4]: inactive

Structure (SMILES): CCCCCCCCCCOC(C)=O
- outcome [1]: inactive
- outcome [2]: inactive
- outcome [4]: inactive
- outcome [3]: inactive

Structure (SMILES): CCCc1ccc(OC)cc1
- outcome [1]: inactive
- outcome [4]: inactive

Structure (SMILES): Nc1ccc(-c2ccc(F)cc2)cc1
- outcome [1]: inactive
- outcome [2]: inactive
- outcome [4]: inactive

Structure (SMILES): CCCCCCCCO[C@@H]1O[C@H](CO)[C@@H](O)[C@H](O)[C@H]1O
- outcome [1]: inactive
- outcome [2]: inactive
- outcome [3]: inactive

Structure (SMILES): COC(=O)/C=C\C(=O)O
- outcome [1]: inactive
- outcome [4]: inactive

Structure (SMILES): CC1=CC[C@H](C(C)C)C=C1
- outcome [1]: inactive
- outcome [2]: inactive
- AC50 [4]: 40.2 µM (active)

Structure (SMILES): COc1c2ccoc2cc2oc(=O)ccc12
- outcome [1]: inactive
- outcome [2]: inactive
- outcome [4]: inactive

Structure (SMILES): CC(=O)Oc1ccc(C)cc1
- outcome [1]: inactive
- outcome [2]: inactive
- outcome [4]: inactive

Structure (SMILES): C(=CC=Nc1ccccc1)C=CNc1ccccc1
- outcome [2]: inactive
- outcome [4]: inactive

Structure (SMILES): CCC(=O)Oc1ccc(/C(CC)=C(\CC)c2ccc(OC(=O)CC)cc2)cc1
- outcome [2]: inactive
- AC50 [4]: 2.92 µM (active)

Structure (SMILES): O=C1c2ccccc2C(=O)C1c1nc2ccccc2c(Br)c1O
- outcome [2]: inactive
- outcome [4]: inactive

Structure (SMILES): O=[N+]([O-])C1(Br)COCOC1
- outcome [2]: inactive
- outcome [4]: inactive

Structure (SMILES): CNC(=S)N(C)C
- outcome [2]: inactive
- outcome [4]: inactive

Structure (SMILES): CCCCCCCCCCCCCCCC(=O)OCC
- outcome [2]: inactive
- outcome [4]: inactive

Structure (SMILES): O=CN1CCCCC1
- outcome [2]: inactive
- outcome [4]: inactive

Structure (SMILES): C[Si](C)(C)O[Si](O)(O)O
- outcome [2]: inactive
- outcome [4]: inactive

Structure (SMILES): CC1=NC(C)OC1C (configuration not stated)
- outcome [2]: inactive

Structure (SMILES): Cc1c(C)c([N+](=O)[O-])c(C(C)(C)C)c([N+](=O)[O-])c1C
- AC50 [2]: 12.7 µM (active)
- AC50 [4]: 1.7 µM (active)

Structure (SMILES): C=CCCCCCCCCC(=O)OCCCC
- outcome [2]: inactive
- AC50 [4]: 104 µM (active)

Structure (SMILES): CC(C)(C)C1CCCCC1=O (configuration not stated)
- outcome [2]: inactive
- AC50 [4]: 91.4 µM (active)

Structure (SMILES): CCC(C)(C)C1CCCCC1OC(C)=O (configuration not stated)
- outcome [2]: inactive
- AC50 [4]: 74.1 µM (active)

Structure (SMILES): Cc1ccc2c(c1)C(=O)c1ccccc1C2=O
- outcome [2]: inactive
- outcome [4]: inactive

Structure (SMILES): O=C1CCCCCCCCCCC(=O)OCCO1
- outcome [2]: inactive
- outcome [4]: inactive

Structure (SMILES): Nc1ccc(N=Nc2ccccc2)c(N)n1
- outcome [2]: inactive
- outcome [4]: inactive

Structure (SMILES): CC/C=C\CCOC(=O)CCCCC
- outcome [2]: inactive
- outcome [4]: inactive

Structure (SMILES): CC(C)c1ccc2c(C(C)C)cc(C(C)C)c(S(=O)(=O)O)c2c1
- outcome [2]: inactive
- AC50 [4]: 18.2 µM (active)

Structure (SMILES): C[C@]12CCC(=O)C=C1CC[C@@H]1[C@@H]2C(=O)C[C@@]2(C)[C@H]1CC[C@]2(O)C(=O)CO
- outcome [2]: inactive
- outcome [4]: inactive

Structure (SMILES): [Cl][Bi]([Cl])([c]1ccccc1)([c]1ccccc1)[c]1ccccc1
- AC50 [2]: 5.6 µM (active)
- AC50 [4]: 1.04 µM (active)

Structure (SMILES): Cc1cc(=O)n(-c2ccccc2)n1C
- outcome [2]: inactive
- outcome [4]: inactive

Structure (SMILES): CC(C)c1ccc2cc(C(C)C)ccc2c1
- outcome [2]: inactive
- AC50 [4]: 20.8 µM (active)

Structure (SMILES): O=C1OC(=O)c2cc(Oc3ccc4c(c3)C(=O)OC4=O)ccc21
- outcome [2]: inactive
- outcome [4]: inactive

Structure (SMILES): CCCCCC/C=C\CCCCCCCC(=O)O
- outcome [2]: inactive
- AC50 [4]: 77 µM (active)

Structure (SMILES): FC(F)(F)C(=NOCC1OCCO1)c1ccc(Cl)cc1
- outcome [2]: inactive
- AC50 [4]: 20.4 µM (active)

Structure (SMILES): O=C1Nc2ccccc2C1(c1ccc(O)cc1)c1ccc(O)cc1
- outcome [2]: inactive
- outcome [4]: inactive

Structure (SMILES): CCCCCCCCCCOS(=O)(=O)O
- outcome [2]: inactive
- outcome [4]: inactive

Structure (SMILES): COc1cc(NC(=O)CC(C)=O)c(OC)cc1Cl
- outcome [2]: inactive
- outcome [4]: inactive

Structure (SMILES): CN(C)c1ccc(N=Nc2ccccc2C(=O)O)cc1
- outcome [2]: inactive
- outcome [4]: inactive

Structure (SMILES): OC1CCCCCCCCCCC1
- outcome [2]: inactive
- AC50 [4]: 44.6 µM (active)

Structure (SMILES): O=C1CC2CC1C1CCCC21 (configuration not stated)
- outcome [2]: inactive
- outcome [4]: inactive

Structure (SMILES): CC(C)CCCCCOC(=O)CCS
- outcome [2]: inactive
- outcome [4]: inactive

Structure (SMILES): CCCCCCCC/C=C\CCCCCCCC(=O)OCCO
- outcome [2]: inactive
- AC50 [4]: 17.7 µM (active)

Structure (SMILES): COC=O
- outcome [2]: inactive
- outcome [4]: inactive

Structure (SMILES): CC(=O)CC(N)=O
- outcome [2]: inactive
- outcome [4]: inactive

Structure (SMILES): CC(CC=O)c1ccccc1 (configuration not stated)
- outcome [2]: inactive
- outcome [4]: inactive

Structure (SMILES): O=C(c1ccccc1)C1CCC1
- outcome [2]: inactive
- outcome [4]: inactive

Structure (SMILES): O=c1cc(-c2ccccc2)oc2ccccc12
- outcome [2]: inactive
- outcome [4]: inactive
- outcome [3]: inactive

Structure (SMILES): CCc1ccc2c(c1)C(=O)c1ccccc1C2=O
- outcome [2]: inactive
- outcome [4]: inactive
- outcome [3]: inactive

Structure (SMILES): COC(=O)c1c(C)cc(O)c(C)c1O
- outcome [2]: inactive
- outcome [4]: inactive
- outcome [3]: inactive

Structure (SMILES): Cc1ccc2oc(=O)ccc2c1
- outcome [2]: inactive
- outcome [4]: inactive
- outcome [3]: inactive

Structure (SMILES): O=S1(=O)OC(c2ccc(O)cc2)(c2ccc(O)cc2)c2ccccc21
- outcome [2]: inactive
- outcome [4]: inactive
- outcome [3]: inactive

Structure (SMILES): O=C(Nc1cccc(C(F)(F)F)c1)c1cc(Br)cc(Br)c1O
- outcome [2]: inactive
- outcome [4]: inactive
- outcome [3]: inactive

Structure (SMILES): CCCCC(CC)COC(=O)c1ccccc1 (configuration not stated)
- outcome [2]: inactive
- AC50 [4]: 60.9 µM (active)
- outcome [3]: inactive

Structure (SMILES): CC(C)(C)c1ccc(-c2ccc(C(C)(C)C)cc2)cc1
- outcome [2]: inactive
- outcome [4]: inactive
- outcome [3]: inactive

Structure (SMILES): Cc1cccc(N(C)C(=S)Oc2ccc3ccccc3c2)c1
- outcome [2]: inactive
- AC50 [4]: 32.6 µM (active)
- outcome [3]: inactive

Structure (SMILES): CCC(C)OC(=O)c1ccc(O)cc1 (configuration not stated)
- outcome [2]: inactive
- AC50 [4]: 70.8 µM (active)
- outcome [3]: inactive
